Data published in PubChem BioAssay (NCI).
Compounds without any hit were thinned out: in the full panel of roughly 83,000, 20% have a hit.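 The endpoint reported here, percent growth, reads 100 for growth as untreated, 0 for no net growth and -100 for all cells dead.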 Unmarked numbers belong to inactive results. Active and inactive are the calls of the source. Rule for the calls: active = growth percent below 10; inactive = the rest.

System: HL-60(TB) leukemia
Assay: NCI-60 one-dose screen, 48 h (100 = growth as untreated, 0 = no growth, -100 = all killed)
Settings: 10 µM unless noted

SMILES | growth
C#CCNC(=O)[C@H](CC)[C@H]1CC[C@H](C)[C@H]([C@@H](C)[C@H](O)[C@H](C)C(=O)[C@H](CC)C2O[C@]3(C=CC(=O)[C@]4(CC[C@@](C)([C@H]5CC[C@](O)(CC)[C@H](C)O5)O4)O3)[C@H](C)C[C@@H]2C)O1 (stereo partly specified) | 1.79% (active)
CCN(CC)CCOc1ccc2c(c1O)C(=O)c1ccccc1C2=O | 71.4%
O=C1/C(=C/c2ccc([N+](=O)[O-])o2)Oc2ccc(Br)cc21 | 43.2%
C=C1C(=O)O[C@H]2[C@H]1CC/C(COC(=O)CCCCC(=O)OC/C1=C/CC[C@@]3(C)O[C@H]3[C@H]3OC(=O)C(=C)[C@@H]3CC1)=C\CC[C@@]1(C)O[C@@H]21 | 2.37% (active)
CCCNC(=O)c1ccc(S(N)(=O)=O)cc1 | 133%
Cc1ccc(C2SCC(=O)N2NC(=O)c2[nH]c3ccc(F)cc3c2-c2ccccc2)cc1 (stereo unspecified) | 78.6%
COc1ccc(/C=C/C(=O)c2ccc(NC(=O)CSc3nnc(-c4ccc(OC)c(OC)c4)n3-c3ccccc3)cc2)cc1 | 54.8%
CC(c1ccccc1)N1C(=O)C(C2SC(=S)N(C(C)c3ccccc3)C2=O)SC1=S (stereo unspecified) | 78.2%
CN(C)c1cccc2c(S(=O)(=O)N[C@H]3CC[C@H]4[C@@H]5CCc6cc(O)ccc6[C@H]5CC[C@]34C)cccc12 | -26.7% (active)
CN1CCN(Cc2ccc(NC(=O)c3cccc(C#Cc4c(N)ncc5ccc(F)cc45)c3)cc2C(F)(F)F)CC1 | -53.7% (active)
COc1ccc(/C=C/C(=O)c2ccc(NC(=O)CSc3nc4c([nH]3)c(=O)n(C)c(=O)n4C)cc2)cc1OC | 99.5%
BrCCCc1n(Cc2ccc3ccccc3c2)c2ccccc2[n+]1Cc1ccc2ccccc2c1 | -54.9% (active)
COc1cc(-c2nn(-c3ccc(Br)cc3)cc2C(=O)O)ccc1O | 82.8%
Cc1ccc(C(C)C)cc1NC(=O)Nc1ccc([N+](=O)[O-])cc1 | -8.6% (active)
CO/C=C/C(=O)c1cc2cnc3c(=N)cc(NC(=O)C(C)C)c([nH]1)c23 | -0.789% (active)
CN1CCCC1=Nc1ccccc1 | 93.3%

SMILES | growth
c1cc(CNC23CC4CC(CC(C4)C2)C3)cc(C[N+](Cc2cccc(CNC34CC5CC(CC(C5)C3)C4)c2)(Cc2cccc(CNC34CC5CC(CC(C5)C3)C4)c2)Cc2cccc(CNC34CC5CC(CC(C5)C3)C4)c2)c1 (stereo unspecified) | -29.5% [42 µM] (active)
O=C(/C=C/c1cccs1)Nc1ncc(Cc2ccc(Cl)c(Cl)c2)s1 | 14%
COc1cc(-c2cc(-c3ccc(C)cc3)nc3nc(N)[nH]c(=O)c23)ccc1Oc1ccnc2cc(Cl)ccc12 | 56.2%
O=[N+]([O-])c1ccc(N=Nc2c(NNc3ccc([N+](=O)[O-])cn3)cc(S(=O)(=O)O)c3ccccc23)nc1 | 94.9%
CC[C@@H]1C(=O)N(C)c2cnc(Nc3ccc(C(=O)NC4CCN(C)CC4)cc3OC)nc2N1C1CCCC1 | -42.1% (active)
Cc1ccc(S(=O)(=O)N2CCN(C(=O)CSc3nc4ccc(C)cc4[nH]3)CC2)cc1 | -1.47% (active)
CCCCCCCCCCC(CN(CC)CC)C(O)c1ccccc1 (stereo unspecified) | 44.7%
C[C@]12CC[C@@H]3c4ccc(OS(=O)(=O)O)cc4CC[C@H]3[C@@H]1CC[C@@H]2NS(=O)(=O)c1ccc(-c2ccccc2)cc1 | 43.9%
C[C@]12CC[C@@H]3c4ccc(O)cc4CC[C@H]3[C@@H]1CC[C@@H]2NS(=O)(=O)c1cccc(Br)c1 | 35.2%
O=C(Nc1ccc(N2CCNCC2)cc1)c1[nH]ncc1Nc1cc(Oc2ccccc2)ncn1 | -49.6% (active)
C=C(C)[C@@H]1CC[C@]2(C(=O)N3CCN(C)CC3)CC[C@]3(C)[C@H](CC[C@@H]4[C@@]5(C)C/C(=C/c6ccc(C(F)(F)F)cc6)C(=O)C(C)(C)[C@@H]5CC[C@]43C)[C@@H]12 | 94.1%
CSc1nc(-c2cccs2)c2c(N)[nH]nc2n1 | 85.3%
COc1ccc(OC)c(/C=C2\Oc3cc(OCCN4CCCC4)ccc3C2=O)c1 | 69.2%
O=C1Nc2ccccc2C1(c1c[nH]c2ccccc12)c1c[nH]c2ccccc12 | 77.8%
CCOC(=O)c1c(C)nc2c(c1N)CC(=O)N2Cc1ccc(F)cc1 | 83.5%
